# Assay results as given in PubChem BioAssay AID1159580 (chemical genetic matrix, 2015).
# In all, about 5,500 compounds went through this assay and about 2,000 (36%) were called active. Roughly 18% stayed inconclusive and do not appear here. The list shows a part of the results. A number with no mark means an inactive call. Cut-off read from the data, not from the text of the source: active = normalized growth mostly below about 0.91 (no sharp cut-off); inconclusive = no clear call, values can overlap the other calls; inactive = mostly above about 0.92.
# Assay: chemical genetic growth profiling, strain panel (AID 1159580);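 note: tested at 20 µM; growth read once vehicle control cultures reached saturation at 30 °C; 1 = growth at the plate median or of vehicle wells; lower values mean less growth of the strain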
# Settings: S. cerevisiae deletion strains, growth OD
smiles,measurement,setting,value
CC(=O)c1ccc(O)c(CC=C(C)C)c1,normalized growth,"locus YAL021C, strain ccr4, active compounds read low",1
same,normalized growth,"locus YAL026C, strain drs2, active compounds read low",0.952
same,normalized growth,"locus YAL030W, strain snc1, active compounds read low",0.972
same,normalized growth,"locus YBL061C, strain skt5, active compounds read low",0.956
same,normalized growth,"locus YBR009C, strain hhf1, active compounds read low",0.933
same,normalized growth,"locus YBR021W, strain FUR4, active compounds read low",0.954
same,normalized growth,"locus YBR023C, strain chs3, active compounds read low",0.964
same,normalized growth,"locus YBR171W, strain sec66, active compounds read low",0.949
same,normalized growth,"locus YBR229C, strain ROT2, active compounds read low",0.983
same,normalized growth,"locus YBR231C, strain swc5, active compounds read low",0.929
same,normalized growth,"locus YBR279W, strain paf1, active compounds read low",0.977
same,normalized growth,"locus YCL011C, strain gbp2, active compounds read low",0.959
same,normalized growth,"locus YCL016C, strain dcc1, active compounds read low",0.999
same,normalized growth,"locus YCL029C, strain bik1, active compounds read low",0.967
same,normalized growth,"locus YCL061C, strain MRC1, active compounds read low",0.965
same,normalized growth,"locus YCL069W, strain vba3, active compounds read low",0.971
same,normalized growth,"locus YCR088W, strain abp1, active compounds read low",0.968
same,normalized growth,"locus YDL005C, strain med2, active compounds read low",0.952
same,normalized growth,"locus YDL035C, strain GPR1, active compounds read low",0.956
same,normalized growth,"locus YDL040C, strain nat1, active compounds read low",0.97
same,normalized growth,"locus YDL074C, strain BRE1, active compounds read low",0.867
same,normalized growth,"locus YDL101C, strain DUN1, active compounds read low",0.963
same,normalized growth,"locus YDL134C, strain PPH21, active compounds read low",0.984
same,normalized growth,"locus YDL185W, strain tfp1, active compounds read low",0.922
same,normalized growth,"locus YDL192W, strain arf1, active compounds read low",0.942
same,normalized growth,"locus YDR001C, strain nth1, active compounds read low",0.966
same,normalized growth,"locus YDR069C, strain doa4, active compounds read low",0.951
same,normalized growth,"locus YDR101C, strain arx1, active compounds read low",0.968
same,normalized growth,"locus YDR137W, strain rgp1, active compounds read low",0.983
same,normalized growth,"locus YDR159W, strain sac3, active compounds read low",0.896
same,normalized growth,"locus YDR162C, strain NBP2, active compounds read low",0.963
same,normalized growth,"locus YDR195W, strain ref2",0.975
same,normalized growth,"locus YDR297W, strain sur2, active compounds read low",0.933
same,normalized growth,"locus YDR318W, strain mcm21, active compounds read low",0.958
same,normalized growth,"locus YDR334W, strain swr1, active compounds read low",0.966
same,normalized growth,"locus YDR335W, strain msn5, active compounds read low",0.994
same,normalized growth,"locus YDR388W, active compounds read low",0.967
same,normalized growth,"locus YDR392W, strain spt3, active compounds read low",0.929
same,normalized growth,"locus YDR502C, strain sam2, active compounds read low",0.938
same,normalized growth,"locus YEL003W, strain gim4, active compounds read low",0.928
same,normalized growth,"locus YEL037C, strain rad23, active compounds read low",0.964
same,normalized growth,"locus YEL061C, strain CIN8 (second series), active compounds read low",0.965
same,normalized growth,"locus YEL061C, strain CIN8, active compounds read low",0.982
same,normalized growth,"locus YER015W, strain faa2, active compounds read low",0.971
same,normalized growth,"locus YER016W, strain bim1, active compounds read low",0.975
same,normalized growth,"locus YER110C, active compounds read low",0.965
same,normalized growth,"locus YER111C, strain swi4, active compounds read low",0.974
same,normalized growth,"locus YER155C, strain BEM2 (second series), active compounds read low",0.958
same,normalized growth,"locus YER155C, strain BEM2, active compounds read low",0.986
same,normalized growth,"locus YER167W, strain BCK2, active compounds read low",0.904
same,normalized growth,"locus YFR010W, strain ubp6, active compounds read low",0.952
same,normalized growth,"locus YGL078C, strain dbp3, active compounds read low",0.961
same,normalized growth,"locus YGL086W, strain mad1, active compounds read low",0.972
same,normalized growth,"locus YGL167C, strain pmr1, active compounds read low",0.962
same,normalized growth,"locus YGL173C, strain kem1, active compounds read low",0.949
same,normalized growth,"locus YGL227W, strain vid30, active compounds read low",0.961
same,normalized growth,"locus YGL240W, strain doc1, active compounds read low",0.894
same,normalized growth,"locus YGL248W, strain PDE1, active compounds read low",0.961
same,normalized growth,"locus YGL253W, strain hxk2, active compounds read low",0.884 (active)
same,normalized growth,"locus YGR078C, strain PAC10, active compounds read low",0.936
same,normalized growth,"locus YGR135W, strain pre9, active compounds read low",0.934
same,normalized growth,"locus YGR229C, strain SMI1, active compounds read low",0.84
same,normalized growth,"locus YGR252W, strain gcn5, active compounds read low",0.749 (active)
same,normalized growth,"locus YHR013C, strain ard1, active compounds read low",0.991
same,normalized growth,"locus YHR027C, strain rpn1, active compounds read low",0.971
same,normalized growth,"locus YHR030C, strain SLT2, active compounds read low",0.976
same,normalized growth,"locus YHR079C, strain IRE1 (second series), active compounds read low",0.959
same,normalized growth,"locus YHR094C, strain hxt1, active compounds read low",0.967
same,normalized growth,"locus YHR129C, strain ARP1, active compounds read low",0.967
same,normalized growth,"locus YHR142W, strain chs7, active compounds read low",0.926
same,normalized growth,"locus YHR200W, strain rpn10, active compounds read low",0.971
same,normalized growth,"locus YIL066C, strain RNR3, active compounds read low",0.945
same,normalized growth,"locus YIL073C, strain SPO22, active compounds read low",0.955
same,normalized growth,"locus YIR030C, strain dcg1, active compounds read low",0.965
same,normalized growth,"locus YJL092W, strain hpr5, active compounds read low",0.97
same,normalized growth,"locus YJL095W, strain BCK1 (second series), active compounds read low",0.964
same,normalized growth,"locus YJL095W, strain BCK1, active compounds read low",0.956
same,normalized growth,"locus YJL115W, strain asf1, active compounds read low",0.975
same,normalized growth,"locus YJL129C, strain trk1, active compounds read low",0.946
same,normalized growth,"locus YJL134W, strain LCB3, active compounds read low",0.974
same,normalized growth,"locus YJL154C, strain vps35, active compounds read low",0.966
same,normalized growth,"locus YJL164C, strain tpk1, active compounds read low",0.973
same,normalized growth,"locus YJL166W, strain qcr8, active compounds read low",0.936
same,normalized growth,"locus YJL168C, strain set2, active compounds read low",0.99
same,normalized growth,"locus YJL187C, strain SWE1 (second series), active compounds read low",0.953
same,normalized growth,"locus YJL187C, strain SWE1, active compounds read low",0.961
same,normalized growth,"locus YJR043C, strain POL32, active compounds read low",0.876
same,normalized growth,"locus YJR075W, strain HOC1, active compounds read low",0.947
same,normalized growth,"locus YKL009W, strain mrt4, active compounds read low",0.939
same,normalized growth,"locus YKL068W, active compounds read low",0.957
same,normalized growth,"locus YKL085W, strain MDH1 (second series), active compounds read low",0.951
same,normalized growth,"locus YKL085W, strain MDH1, active compounds read low",0.951
same,normalized growth,"locus YKL160W, strain elf1, active compounds read low",0.982
same,normalized growth,"locus YKR001C, strain vps1, active compounds read low",0.808 (active)
same,normalized growth,"locus YKR026C, strain gcn3, active compounds read low",0.962
same,normalized growth,"locus YKR091W, strain srl3, active compounds read low",0.969
same,normalized growth,"locus YLL001W, strain dnm1, active compounds read low",0.945
same,normalized growth,"locus YLL026W, active compounds read low",0.973
same,normalized growth,"locus YLL041C, strain sdh2, active compounds read low",0.965
same,normalized growth,"locus YLR027C, strain aat2, active compounds read low",0.951
same,normalized growth,"locus YLR039C, strain RIC1, active compounds read low",0.688
same,normalized growth,"locus YLR058C, strain SHM2, active compounds read low",0.977
same,normalized growth,"locus YLR102C, strain apc9, active compounds read low",0.969
same,normalized growth,"locus YLR221C, strain rsa3, active compounds read low",0.905 (active)
same,normalized growth,"locus YLR258W, strain gsy2, active compounds read low",0.963
same,normalized growth,"locus YLR262C, strain YPT6 (second series), active compounds read low",0.968
same,normalized growth,"locus YLR262C, strain YPT6, active compounds read low",0.801
same,normalized growth,"locus YLR268W, strain sec22, active compounds read low",0.959
same,normalized growth,"locus YLR320W, strain mms22, active compounds read low",0.933
same,normalized growth,"locus YLR330W, strain CHS5, active compounds read low",0.974
same,normalized growth,"locus YLR342W, strain FKS1 (second series), active compounds read low",0.95
same,normalized growth,"locus YLR342W, strain FKS1, active compounds read low",0.963
same,normalized growth,"locus YLR357W, strain rsc2, active compounds read low",0.967
same,normalized growth,"locus YLR370C, strain arc18, active compounds read low",0.965
same,normalized growth,"locus YLR371W, strain rom2, active compounds read low",0.978
same,normalized growth,"locus YLR384C, strain iki3, active compounds read low",0.961
same,normalized growth,"locus YLR418C, strain cdc73, active compounds read low",0.872
same,normalized growth,"locus YML016C, strain PPZ1, active compounds read low",0.982
same,normalized growth,"locus YML032C, strain rad52, active compounds read low",0.967
same,normalized growth,"locus YML120C, strain ndi1, active compounds read low",0.966
same,normalized growth,"locus YML124C, strain tub3, active compounds read low",0.96
same,normalized growth,"locus YMR058W, strain fet3, active compounds read low",0.963
same,normalized growth,"locus YMR078C, strain ctf18, active compounds read low",0.951
same,normalized growth,"locus YMR125W, strain sto1, active compounds read low",1
same,normalized growth,"locus YMR129W, active compounds read low",0.969
same,normalized growth,"locus YMR205C, strain PFK2, active compounds read low",0.981
same,normalized growth,"locus YMR223W, strain ubp8, active compounds read low",0.932
same,normalized growth,"locus YMR231W, strain pep5, active compounds read low",0.972
same,normalized growth,"locus YMR263W, strain SAP30, active compounds read low",0.949
same,normalized growth,"locus YMR307W, strain GAS1, active compounds read low",0.923
same,normalized growth,"locus YNL067W, strain RPL9B, active compounds read low",0.953
same,normalized growth,"locus YNL071W, strain lat1, active compounds read low",0.957
same,normalized growth,"locus YNL153C, strain GIM3, active compounds read low",0.969
same,normalized growth,"locus YNL209W, strain ssb2, active compounds read low",0.997
same,normalized growth,"locus YNL233W, strain BNI4, active compounds read low",0.929
same,normalized growth,"locus YNL248C, strain rpa49, active compounds read low",0.871 (active)
same,normalized growth,"locus YNL250W, strain rad50, active compounds read low",0.967
same,normalized growth,"locus YNL271C, strain bni1, active compounds read low",0.957
same,normalized growth,"locus YNL298W, strain CLA4, active compounds read low",0.977
same,normalized growth,"locus YNL307C, strain MCK1, active compounds read low",0.952
same,normalized growth,"locus YNL322C, strain KRE1 (second series), active compounds read low",0.959
same,normalized growth,"locus YNR049C, strain mso1, active compounds read low",0.968
same,normalized growth,"locus YNR052C, strain pop2, active compounds read low",0.983
same,normalized growth,"locus YOL006C, strain TOP1, active compounds read low",0.587
same,normalized growth,"locus YOL012C, strain htz1",1.06
same,normalized growth,"locus YOL147C, strain pex11, active compounds read low",0.977
same,normalized growth,"locus YOR001W, strain rrp6, active compounds read low",0.922
same,normalized growth,"locus YOR061W, strain CKA2, active compounds read low",0.989
same,normalized growth,"locus YOR069W, strain VPS5, active compounds read low",0.981
same,normalized growth,"locus YOR070C, strain gyp1, active compounds read low",0.979
same,normalized growth,"locus YOR080W, strain dia2, active compounds read low",0.951
same,normalized growth,"locus YOR083W, strain WHI5, active compounds read low",0.979
same,normalized growth,"locus YOR106W, strain vam3, active compounds read low",0.938
same,normalized growth,"locus YOR136W, strain idh2, active compounds read low",0.972
same,normalized growth,"locus YOR144C, strain elg1, active compounds read low",0.979
same,normalized growth,"locus YOR184W, strain ser1, active compounds read low",0.96
same,normalized growth,"locus YOR265W, strain rbl2, active compounds read low",0.964
same,normalized growth,"locus YOR270C, strain vph1, active compounds read low",0.737 (active)
same,normalized growth,"locus YOR290C, strain snf2, active compounds read low",0.976
same,normalized growth,"locus YOR316C, strain cot1, active compounds read low",0.969
same,normalized growth,"locus YPL051W, strain arl3, active compounds read low",0.916
same,normalized growth,"locus YPL078C, strain atp4, active compounds read low",0.959
same,normalized growth,"locus YPL106C, strain sse1, active compounds read low",0.969
same,normalized growth,"locus YPL240C, strain hsp82, active compounds read low",0.979
same,normalized growth,"locus YPR119W, strain clb2, active compounds read low",0.961
same,normalized growth,"locus YPR141C, strain kar3, active compounds read low",0.964
same,normalized growth,"locus YPR163C, strain tif3, active compounds read low",0.948
same,normalized growth,"locus YPR167C, strain met16, active compounds read low",0.969
same,normalized growth,"strain wtn01, active compounds read low",0.957
